Experimental data from PubChem BioAssay (Tox21).
Results filed as inconclusive are left out. Where a call stands in place of a potency, no number is given. Some compounds were tested as several samples or in several runs, with calls that do not always agree. Active and inactive are the calls of the source. Calls come from the whole dose curve.

Key:
[1] = molecular target: Acetylcholinesterase (Homo sapiens) (UniProt P22303); test: Acetylcholinesterase (AChE) small molecule antagonists: colormetric cell-based qHTS assay (AID 1347395); conditions: SH-SY5Y cells AChE activity, colorimetric (Ellman); series mostly up to 115 µM; note: nearly all actives have a fitted effect of over 30% in size; note: potency is the fitted concentration of half-maximal effect
Acetylcholinesterase (Homo sapiens), sequence (P22303 whole entry, looked up): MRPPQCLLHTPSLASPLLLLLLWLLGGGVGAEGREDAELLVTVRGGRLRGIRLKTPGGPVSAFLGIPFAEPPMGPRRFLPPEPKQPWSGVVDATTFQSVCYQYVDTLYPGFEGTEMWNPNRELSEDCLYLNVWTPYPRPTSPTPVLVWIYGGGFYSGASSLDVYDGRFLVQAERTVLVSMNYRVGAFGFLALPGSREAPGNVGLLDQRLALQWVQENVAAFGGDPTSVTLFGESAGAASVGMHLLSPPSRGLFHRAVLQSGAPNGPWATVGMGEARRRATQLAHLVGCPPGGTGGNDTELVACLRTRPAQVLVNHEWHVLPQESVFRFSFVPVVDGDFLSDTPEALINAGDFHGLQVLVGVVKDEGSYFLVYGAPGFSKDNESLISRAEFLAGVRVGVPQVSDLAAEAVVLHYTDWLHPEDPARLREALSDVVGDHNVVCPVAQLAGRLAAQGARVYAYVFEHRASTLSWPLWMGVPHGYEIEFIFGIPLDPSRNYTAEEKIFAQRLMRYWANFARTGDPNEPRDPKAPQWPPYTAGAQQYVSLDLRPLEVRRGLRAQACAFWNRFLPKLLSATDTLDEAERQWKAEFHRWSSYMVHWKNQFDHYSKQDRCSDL
Method in brief: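 Quantitative HTS in attached SH-SY5Y cells: 30 min compound exposure, then 90 min with acetylthiocholine and DTNB at 37 C; colour from thiocholine reports AChE activity.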

[2] = molecular target: Acetylcholinesterase (Homo sapiens) (UniProt P22303); test: Acetylcholinesterase (AChE) small molecule antagonists: enzyme-based qHTS assay (AID 1347397); conditions: Potency: AChE enzyme activity inhibition; outcome: AChE enzyme activity inhibition; series mostly up to 115 µM; note: nearly all actives have a fitted effect of over 55% in size; note: potency is the fitted concentration of half-maximal effect
Method in brief: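 Colorimetric DTNB read-out of thiocholine released from acetylthiocholine by recombinant human AChE (50 mU/mL as dispensed). Compounds were preincubated 30 min at RT before substrate/DTNB addition, with a 10 min RT reaction.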

[3] = molecular target: Acetylcholinesterase (Homo sapiens) (UniProt P22303); test: Acetylcholinesterase (AChE) small molecule antagonists: fluorescence cell-based qHTS assay (AID 1347398); conditions: SH-SY5Y cells; Potency: AChE activity; outcome: AChE activity; series mostly up to 115 µM; note: nearly all actives have a fitted effect of over 50% in size; note: potency is the fitted concentration of half-maximal effect
Method in brief: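 SH-SY5Y, 2,000 cells/well, attached overnight; cmpd 30 min 37 C; acetylthiocholine/Thiolite Green cocktail 40 min RT; fluorescence Ex/Em 490/520 nm.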

[4] = molecular target: Acetylcholinesterase (Homo sapiens) (UniProt P22303); test: Acetylcholinesterase (AChE) small molecule antagonists: enzyme-based qHTS assay with human liver microsomes (AID 1347399); conditions: Potency: qHTS inhibition; outcome: qHTS inhibition; series mostly up to 115 µM; note: nearly all actives have a fitted effect of over 60% in size
Method in brief: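 Recombinant human AChE (50 mU/mL in the enzyme mix) and human liver microsomes (0.25 mg/mL final) were preincubated with compound and NADPH (0.25 mg/mL final) for 30 min at 37 C. Acetylthiocholine/DTNB was then added; thiocholine was read colorimetrically after 10 min at room temperature.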

Row | SMILES | Potency [1] | Potency [2] | Potency [3] | Potency [4] | activity change, negative = inhibition [4] | activity, negative = inhibition [1] | activity change, negative = inhibition [2] | activity change, negative = inhibition [3]
1 | O=C(O)Cc1cc(I)c(Oc2cc(I)c(O)c(I)c2)c(I)c1 | inactive | inactive | inactive | inactive |  |  |  | 
2 | CC1=C(O)C(=O)CO1 | inactive | inactive | inactive | inactive |  |  |  | 
3 | Nc1nc(-c2ccc([N+](=O)[O-])cc2)cs1 | inactive | inactive | inactive | inactive |  |  |  | 
4 | COc1ccc(-c2coc3cc(O)cc(O)c3c2=O)cc1 | inactive | inactive | inactive | inactive |  |  |  | 
5 | CC(C)=CCCC(C)CCOC=O (stereo not given) | inactive | inactive | inactive | inactive |  |  |  | 
6 | CCC(C)(CCC(C)C)C(=O)[O][Sn]([CH3])([CH3])[O]C(=O)C(C)(CC)CCC(C)C (stereo not given) | inactive | inactive | inactive | inactive |  |  |  | 
7 | COc1ccc(C#N)cc1 | inactive | inactive | inactive | inactive |  |  |  | 
8 | CCCCCCCCCCCCO | inactive | inactive | inactive | inactive |  |  |  | 
9 | O=C1c2ccccc2C(=O)c2c(O)c(O)cc(O)c21 | inactive | inactive | inactive | inactive |  |  |  | 
10 | CCCCCCS | inactive | inactive | inactive | inactive |  |  |  | 
11 | CCCCCCCCCCCCC | inactive | inactive | inactive | inactive |  |  |  | 
12 | O=C1NC(=O)c2ccccc21 | inactive | inactive | inactive | inactive |  |  |  | 
13 | COc1ccc(C(=O)N2CCN(CC(=O)N3CCOCC3)CC2)cc1 | inactive | inactive | inactive | inactive |  |  |  | 
14 | CCOC(=O)C1=NN(c2ccccc2)C(=O)C1 | inactive | inactive | inactive | inactive |  |  |  | 
15 | O=C(O)CCSSCCC(=O)O | inactive | inactive | inactive | inactive |  |  |  | 
16 | Cc1cccc(N(C)C(=S)Oc2ccc3ccccc3c2)c1 | inactive | inactive | inactive | inactive |  |  |  | 
17 | OCCCc1ccccc1 | inactive | inactive | inactive | inactive |  |  |  | 
18 | CCOc1cc(OCC)c(C(=O)CCC(=O)O)cc1OCC | inactive | inactive | inactive | inactive |  |  |  | 
19 | CC(CC=O)c1ccccc1 (stereo not given) | inactive | inactive | inactive | inactive |  |  |  | 
20 | Nc1ccc(N)c2c1C(=O)c1ccccc1C2=O | inactive | inactive | inactive | inactive |  |  |  | 

Row | SMILES | Potency [1] | Potency [2] | Potency [3] | Potency [4] | activity change, negative = inhibition [4] | activity, negative = inhibition [1] | activity change, negative = inhibition [2] | activity change, negative = inhibition [3]
21 | CCOC(=O)NNc1nncc2ccccc12 | inactive | inactive | inactive | inactive |  |  |  | 
22 | COc1cc(C(=S)N2CCOCC2)ccc1O | inactive | inactive | inactive | inactive |  |  |  | 
23 | O=C(/C=C/C=C/c1ccc2c(c1)OCO2)N1CCCCC1 | inactive | inactive | inactive | inactive |  |  |  | 
24 | CSc1ccc(O)cc1C | inactive | inactive | inactive | inactive |  |  |  | 
25 | C=C(C)[C@@H]1CC=C(C)C(=O)C1 | inactive | inactive | inactive | inactive |  |  |  | 
26 | CCNCCO | inactive | inactive | inactive | inactive |  |  |  | 
27 | CC(C)OC(=O)CCCCC(=O)OC(C)C | inactive | inactive | inactive | inactive |  |  |  | 
28 | OCC(CO)(CO)COCC(CO)(CO)CO | inactive | inactive | inactive | inactive |  |  |  | 
29 | O=c1cc(-c2ccccc2)oc2cc(O)cc(O)c12 | inactive | inactive | inactive | inactive |  |  |  | 
30 | CCCCCC1CCCC(=O)O1 (stereo not given) | inactive | inactive | inactive | inactive |  |  |  | 
31 | Cc1c(C(=O)O)cccc1[N+](=O)[O-] | inactive | inactive | inactive | inactive |  |  |  | 
32 | CC(C)(C)NCC(O)COc1ccccc1OCC1CCCO1 (stereo not given) | inactive | inactive | inactive | inactive |  |  |  | 
33 | COc1ccc(S(=O)(=O)Nc2nnc(CC(C)C)s2)cc1 | inactive | inactive | inactive | inactive |  |  |  | 
34 | CC(=O)Nc1ccc(C)cc1 | inactive | inactive | inactive | inactive |  |  |  | 
35 | O=C1CCCCCCCCCCOCCCCO1 | inactive | inactive | inactive | inactive |  |  |  | 
36 | IC(I)I | inactive | inactive | inactive | inactive |  |  |  | 
37 | c1ccc(CCNc2nc(-c3ccccc3)cs2)cc1 | inactive | inactive | inactive | inactive |  |  |  | 
38 | CCCCCOC(C)=O | 32.1 µM (active) and inactive | inactive | inactive | inactive |  |  |  | 
39 | COc1ccc(C(=O)c2cccc(O)c2)c(OC)c1 | inactive | inactive | inactive | inactive |  |  |  | 
40 | CC(=O)[C@@]1(O)CC[C@H]2[C@@H]3C[C@H](C)C4=CC(=O)C=C[C@]4(C)[C@@]3(F)[C@@H](O)C[C@@]21C | inactive | inactive | inactive | inactive |  |  |  | 

Row | SMILES | Potency [1] | Potency [2] | Potency [3] | Potency [4] | activity change, negative = inhibition [4] | activity, negative = inhibition [1] | activity change, negative = inhibition [2] | activity change, negative = inhibition [3]
41 | CN(C)/N=N/c1nc[nH]c1C(N)=O | inactive | inactive | inactive | inactive |  |  |  | 
42 | CCNC(=S)NCC | inactive | inactive | inactive | inactive |  |  |  | 
43 | COc1ccccc1Oc1c(NS(=O)(=O)c2ccc(C(C)(C)C)cc2)nc(-c2ncccn2)nc1OCCO | inactive | inactive | inactive | inactive |  |  |  | 
44 | OCc1ccccc1 | 39.4 µM (active) and inactive | inactive | inactive | inactive |  |  |  | 
45 | C=C(C)C(=O)Nc1ccc(Cl)c(Cl)c1 | inactive | inactive | inactive | inactive |  |  |  | 
46 | O=C(Oc1ccccc1)c1ccccc1 | inactive | inactive | inactive | inactive |  |  |  | 
47 | COc1cc(C)ccc1O | inactive | inactive | inactive | inactive |  |  |  | 
48 | CC12CCC(C1)C(C)(C)C2O (stereo not given) | inactive | inactive | inactive | inactive |  |  |  | 
49 | Cc1ccc2oc(=O)ccc2c1 | inactive | inactive | inactive | inactive |  |  |  | 
50 | CC(O)c1ccccc1 (stereo not given) | inactive | inactive | inactive | inactive |  |  |  | 
51 | CC(C)C(=O)OCCOc1ccccc1 | inactive | inactive | inactive | inactive |  |  |  | 
52 | O=C(Nc1cccc(C2=NCCN2)c1)Nc1cccc(C2=NCCN2)c1 | 3.79 µM (active) | 10.7 µM (active) | 2.13 µM (active) |  | -3.93% [at 23.6 µM] (inactive) |  |  | 
53 | OCc1ccccc1O | inactive | inactive | inactive | inactive |  |  |  | 
54 | C[C@]12CCC(=O)C=C1CC[C@@H]1[C@@H]2CC[C@@]2(C)[C@H]1CC[C@]2(O)C(=O)CO | inactive | inactive | inactive | inactive |  |  |  | 
55 | COc1ccc(/C=N/NC(=O)c2ccncc2)cc1OC | inactive | inactive | inactive | inactive |  |  |  | 
56 | COc1nccnc1CC(C)C | inactive | inactive | inactive | inactive |  |  |  | 
57 | C[C@@H](N)C(=O)O | inactive | inactive | inactive | inactive |  |  |  | 
58 | CCOC=C(C(=O)OCC)C(=O)OCC | inactive | inactive | inactive | inactive |  |  |  | 
59 | Nc1ccc2c(c1)CN1C(=O)c3ccccc3C1=N2 |  |  |  |  | 6.82% [at 23.6 µM] (inactive) | -3.06% [at 23.6 µM] (inactive) | 1.39% [at 23.6 µM] (inactive) | -15.4% [at 23.8 µM] (inactive)
60 | Oc1cc(O)c(Cl)cc1Cl | inactive | inactive | inactive | inactive |  |  |  | 
